Test results as given in PubChem BioAssay (NCATS).
Inconclusive results are not listed. Unless noted, calls follow the shape of the dose curve; as a rule, active = well fitted curve in either direction with a large enough effect (not every such curve was filed as active); inconclusive = small, poorly fitted or top-dose-only effect, or another doubt; inactive = flat fitted curve, though single readings scatter.

Key:
[1] = AP1 Signaling Pathway (AID 357); settings: ME-180 AP-1-bla reporter, EGF-induced, beta-lactamase ratio, 5 h; at 17.2 µM (top of the series) unless noted;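 also: ME-180 reporter cells stimulated with EGF at its EC50 level; % is scaled to controls: 0 for no effect and ±100 for the full control effect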
In short: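 First, ME-180 AP-1-bla cells were cultured overnight at 37 °C in low-serum Opti-MEM. Next, titrated compounds with EC50 EGF were incubated 5 hours. Finally, CCF4 was added for 2.5 hours and the 460/530 nm ratio recorded.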

[2] = NFAT Signaling Pathway (AID 444); settings: Jurkat NFAT-bla M1, carbachol, beta-lactamase ratio, 5 h; at 17.2 µM (top of the series) unless noted;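 also: carbachol stimulus at about its EC50 of 1 µM final; % is scaled to controls: 0 for no effect and ±100 for the full control effect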
In short: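 Read-out: CCF4 FRET ratio (460 nm/530 nm) after 1 h RT dye loading, used for %activity and AC50 from titration series. Cells: Jurkat NFAT-β-lactamase/M1 line, treated with compound plus 1 uM carbachol for 5 h, 37 °C.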

[3] = Stat Signaling Pathway (AID 446); settings: ME-180 (cervical carcinoma) SIE beta-lactamase reporter, IL-6 stimulated, 5 h; at 17.2 µM (top of the series) unless noted;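 also: ME-180 cervical cancer cells given 40 pM IL-6 alongside compound; SIE-controlled beta-lactamase reporter measured as 460/530 nm FRET emission ratio; % is scaled to controls: 0 for no effect and ±100 for the full control effect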
In short: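 Compound effects on IL-6-induced STAT reporter activity were measured in ME-180 cells. After overnight culture, cells were co-treated with 40 pM IL-6 for 5 hrs before beta-lactamase substrate loading at room temperature.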

[4] = molecular target: Glucocorticoid receptor (Homo sapiens) (UniProt P04150); experiment: GR-GFP Redistribution (AID 450;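 active = compounds whose dose series gives a full or clear partial fitted curve of increased nuclear translocation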; also: potency is read from the fitted curve at half-maximal effect)
Sequence of Glucocorticoid receptor (Homo sapiens) (P04150 whole entry, looked up): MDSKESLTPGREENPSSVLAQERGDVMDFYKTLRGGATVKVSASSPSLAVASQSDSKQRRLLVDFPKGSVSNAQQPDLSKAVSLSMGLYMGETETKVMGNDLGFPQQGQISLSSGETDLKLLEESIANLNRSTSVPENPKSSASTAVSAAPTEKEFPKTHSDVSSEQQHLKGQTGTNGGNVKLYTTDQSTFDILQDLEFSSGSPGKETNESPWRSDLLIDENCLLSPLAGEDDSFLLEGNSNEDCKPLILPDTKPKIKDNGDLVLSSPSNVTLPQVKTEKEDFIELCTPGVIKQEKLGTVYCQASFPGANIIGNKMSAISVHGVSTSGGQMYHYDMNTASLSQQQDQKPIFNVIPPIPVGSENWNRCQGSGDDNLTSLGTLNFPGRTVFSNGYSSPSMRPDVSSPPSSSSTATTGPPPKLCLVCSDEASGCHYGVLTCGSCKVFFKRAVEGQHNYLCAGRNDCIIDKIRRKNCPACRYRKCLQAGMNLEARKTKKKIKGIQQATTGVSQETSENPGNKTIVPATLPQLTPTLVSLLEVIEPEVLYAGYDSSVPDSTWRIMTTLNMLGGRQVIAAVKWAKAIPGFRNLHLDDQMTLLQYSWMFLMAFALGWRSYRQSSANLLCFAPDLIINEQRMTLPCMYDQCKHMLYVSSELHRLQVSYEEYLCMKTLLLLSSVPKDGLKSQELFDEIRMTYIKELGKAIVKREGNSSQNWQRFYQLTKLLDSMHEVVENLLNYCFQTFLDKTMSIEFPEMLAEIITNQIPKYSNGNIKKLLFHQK

C=CCn1c(N)c(C(=O)OC(C)(C)C)c2nc3ccccc3nc21
inactive: activity change, negative = inhibition [1] -16.9% | activity change, negative = inhibition [2] 3.64% | activity, negative = inhibition [3] -6.1% | Potency [4] > 20.6 µM

CCOc1ccc(-n2c3nc4ccccc4nc3c3c(=O)n(Cc4ccco4)cnc32)cc1
inactive: activity change, negative = inhibition [1] -1.51% | activity change, negative = inhibition [2] -9.2% | activity, negative = inhibition [3] -2.34% | Potency [4] > 20.6 µM

Cc1nc2c(c(=O)n1CC1CCCO1)c1nc3ccccc3nc1n2CCC(C)C (stereo not given)
inactive: activity change, negative = inhibition [1] 6.32% | activity change, negative = inhibition [2] -6.4% | activity, negative = inhibition [3] -12.2% | Potency [4] > 20.6 µM

Cc1cc(CC(=O)O)c(C)cc1CC(=O)O
inactive: activity change, negative = inhibition [1] 11.9% | activity change, negative = inhibition [2] 2.75% | activity, negative = inhibition [3] 2.12% | Potency [4] > 20.6 µM

O=C(CN1C(=O)c2ccccc2C1=O)OCN1C(=O)c2ccccc2C1=O
inactive: activity change, negative = inhibition [1] 8.86% | activity change, negative = inhibition [2] -11.6% | activity, negative = inhibition [3] 6.85% | Potency [4] > 20.6 µM

Cc1cccn2c(=O)c3cc(C(=O)NCc4cccnc4)c(=N)n(C)c3nc12
inactive: activity change, negative = inhibition [1] 0.507% | activity change, negative = inhibition [2] 5.48% | activity, negative = inhibition [3] 10% | Potency [4] > 20.6 µM

c1coc(CNc2ncnc3ccccc23)c1
inactive: activity change, negative = inhibition [1] -22.1% | activity change, negative = inhibition [2] -14.7% | activity, negative = inhibition [3] -18.3% | Potency [4] > 20.6 µM

CCCc1nnc(NC(=O)Nc2ccccc2OC)s1
inactive: activity change, negative = inhibition [1] 0.551% | activity change, negative = inhibition [2] 25% | activity, negative = inhibition [3] -4.19% | Potency [4] > 20.6 µM

COCCOC(=O)C1=C(C)OC(N)=C(C#N)C1c1ccco1 (stereo not given)
inactive: activity change, negative = inhibition [1] 0.22% | activity change, negative = inhibition [2] -14.6% | activity, negative = inhibition [3] -4.05% | Potency [4] > 20.6 µM

Cn1c(N)c(C#N)c(C#N)c1-c1ccccc1
inactive: activity change, negative = inhibition [1] -21.2% | activity change, negative = inhibition [2] 4.54% | activity, negative = inhibition [3] -8.46% | Potency [4] > 20.6 µM

N/C(CCCN1CCCCC1)=N/O
inactive: activity change, negative = inhibition [1] 14.3% | activity change, negative = inhibition [2] -3.1% | activity, negative = inhibition [3] -0.379% | Potency [4] > 20.6 µM

COC(=O)/C=c1/s/c(=C(\C#N)C(=O)NCc2ccco2)n(-c2ccccc2)c1=O
inactive: activity change, negative = inhibition [1] -2.83% | activity change, negative = inhibition [2] -25.7% | activity, negative = inhibition [3] 5.13% | Potency [4] > 20.6 µM

Nc1ccc2oc(-c3ccccc3Cl)nc2c1
inactive: activity change, negative = inhibition [1] -0.869% | activity change, negative = inhibition [2] 15.3% | activity, negative = inhibition [3] 2.57% | Potency [4] > 20.6 µM

Cc1ccc2[nH]c3c(c2c1)CCCC3C(N)=O (stereo not given)
inactive: activity change, negative = inhibition [1] -5.19% | activity change, negative = inhibition [2] -1.59% | activity, negative = inhibition [3] 8.83% | Potency [4] > 20.6 µM

CC(C)N1CCc2c(sc(N)c2C#N)C1
inactive: activity change, negative = inhibition [1] 5.12% | activity change, negative = inhibition [2] -22.4% | activity, negative = inhibition [3] -5% | Potency [4] > 20.6 µM

O=C(CCCN1C(=O)c2ccccc2C1=O)N1CCC(c2ccccc2)C1 (stereo not given)
inactive: activity change, negative = inhibition [1] -21.8% | activity change, negative = inhibition [2] 15.7% | activity, negative = inhibition [3] 1.3% | Potency [4] > 20.6 µM

N#Cc1c(SCC(=O)O)nc(N2CCCCC2)c2c1CCCC2
inactive: activity change, negative = inhibition [1] 6.2% | activity change, negative = inhibition [2] 10.4% | activity, negative = inhibition [3] -7.23% | Potency [4] > 20.6 µM

COC(=O)/C=c1/s/c(=C(/C#N)C(=O)N2CCCCC2)n(-c2ccccc2)c1=O
inactive: activity change, negative = inhibition [1] 26% | activity change, negative = inhibition [2] -25.6% | activity, negative = inhibition [3] -5.91% | Potency [4] > 20.6 µM

CCOc1ccc(-n2c(SCc3ccc(C#N)cc3)nnc2-c2cccnc2)cc1
inactive: activity change, negative = inhibition [1] -13.8% | activity change, negative = inhibition [2] 6.12% | activity, negative = inhibition [3] -13.6% | Potency [4] > 20.6 µM

N#CCCn1cnc2c(=S)nc[nH]c21
inactive: activity change, negative = inhibition [1] 16.8% | activity change, negative = inhibition [2] 11.2% | activity, negative = inhibition [3] 11.6% | Potency [4] > 20.6 µM

Cn1c(=O)n(Cc2ccccc2)c(=O)c2c1nc(NCC1CCCO1)n2Cc1ccccc1 (stereo not given)
inactive: activity change, negative = inhibition [1] -28.9% | activity change, negative = inhibition [2] -16.1% | activity, negative = inhibition [3] -15.3% | Potency [4] > 20.6 µM

Cc1ccc2[nH]c3c(N4CCOCC4)ncnc3c2c1
inactive: activity change, negative = inhibition [1] -7.05% | activity change, negative = inhibition [2] 18.4% | activity, negative = inhibition [3] -10.6% | Potency [4] > 20.6 µM

CCCOc1ccc(CSC(CC(=O)O)C(=O)O)cc1 (stereo not given)
inactive: activity change, negative = inhibition [1] 4.79% | activity change, negative = inhibition [2] 13.3% | activity, negative = inhibition [3] 6.22% | Potency [4] > 20.6 µM

Cc1nnc2n(-c3ccccc3)c(=O)c3c4c(sc3n12)CCCC4
inactive: activity change, negative = inhibition [1] 21.9% | activity change, negative = inhibition [2] -2.17% | activity, negative = inhibition [3] 10.4% | Potency [4] > 20.6 µM

Cc1ccc(S(=O)(=O)NCC(=O)OCN2C(=O)c3ccccc3C2=O)cc1
inactive: activity change, negative = inhibition [1] 2.06% | activity change, negative = inhibition [2] -25.1% | activity, negative = inhibition [3] 9.1% | Potency [4] > 20.6 µM

Cc1cccc(-c2nc(C#N)c(NC3CCCCC3)o2)c1
inactive: activity change, negative = inhibition [1] -27.9% | activity change, negative = inhibition [2] -26.6% | activity, negative = inhibition [3] -7.27% | Potency [4] > 20.6 µM

Cc1cc(C)n(-c2c(F)c(F)c(CN3CCCCC3)c(F)c2F)n1
inactive: activity change, negative = inhibition [1] -3.48% | activity change, negative = inhibition [2] -27.9% | activity, negative = inhibition [3] 5.23% | Potency [4] > 20.6 µM

Oc1ccc(C=Nc2ccc3ncccc3c2)c(O)c1
inactive: activity change, negative = inhibition [1] 26.2% | activity change, negative = inhibition [2] -26.8% | activity, negative = inhibition [3] 13.2% | Potency [4] > 20.6 µM

CC(C)(C)NC(=O)/C=N/O
inactive: activity change, negative = inhibition [1] 10.5% | activity change, negative = inhibition [2] 23.2% | activity, negative = inhibition [3] 3.21% | Potency [4] > 20.6 µM

CCOC(=O)CCc1c(C)c(C#N)c2nc3ccccc3n2c1-n1ccnc1C
inactive: activity change, negative = inhibition [1] -3.36% | activity change, negative = inhibition [2] -1.61% | activity, negative = inhibition [3] -4.34% | Potency [4] > 20.6 µM

COc1ccc(OC)c(C2/C(=C(\O)c3ccc4c(c3)OCCO4)C(=O)C(=O)N2CCCN(C)C)c1 (stereo not given)
inactive: activity change, negative = inhibition [1] 4.27% | activity change, negative = inhibition [2] 12.2% | activity, negative = inhibition [3] -7.15% | Potency [4] > 20.6 µM

Cc1cc(C)c(C#N)c(OCC(=O)c2ccccc2)n1
inactive: activity change, negative = inhibition [1] -15.4% | activity change, negative = inhibition [2] -4.3% | activity, negative = inhibition [3] -6.66% | Potency [4] > 20.6 µM

COc1cc(C2C(C(=O)c3sc(C)nc3C)=C(O)C(=O)N2CCN(C)C)cc(OC)c1OC (stereo not given)
inactive: activity change, negative = inhibition [1] -0.396% | activity change, negative = inhibition [2] 1.9% | activity, negative = inhibition [3] 8.27% | Potency [4] > 20.6 µM

COCc1n[nH]c(=S)n1-c1cccc2ccccc12
inactive: activity change, negative = inhibition [1] -1.13% | activity change, negative = inhibition [2] 1.36% | activity, negative = inhibition [3] 0.355% | Potency [4] > 20.6 µM

CC1C/C=C/C=C/C=C/C=C/C(O[C@@H]2O[C@H](C)[C@@H](O)[C@H](N)[C@@H]2O)CC2OC(O)(CC(O)CC3OC3/C=C/C(=O)O1)CC(O)C2C(=O)O (stereo not given in full)
inactive: activity change, negative = inhibition [1] 1.3% | activity change, negative = inhibition [2] 0.554% | activity, negative = inhibition [3] 5.83% | Potency [4] > 20.6 µM

CC1(C)SC2[C@H](NC(=O)C(NC(=O)N3CCNC3=O)c3ccccc3)C(=O)N2C1C(=O)O (stereo not given in full)
inactive: activity change, negative = inhibition [1] -0.219% | activity change, negative = inhibition [2] 7.62% | activity, negative = inhibition [3] 1.47% | Potency [4] > 20.6 µM

Cc1cc(OCCN2CCOCC2)nc2ccccc12
inactive: activity change, negative = inhibition [1] -9.97% | activity change, negative = inhibition [2] 23.5% | activity, negative = inhibition [3] 1.79% | Potency [4] > 20.6 µM

CN(C)c1ccc(O)c2c1CC1CC3[C@@H](N(C)C)C(=O)C(C(N)=O)=C(O)[C@]3(O)C(=O)C1=C2O (stereo not given in full)
inactive: activity change, negative = inhibition [1] 6.78% | activity change, negative = inhibition [2] 8.29% | activity, negative = inhibition [3] -13.5% | Potency [4] > 20.6 µM

COC(=O)c1[nH]c2cc(OC)ccc2c1NC(=O)CN1CCC(C(N)=O)CC1
inactive: activity change, negative = inhibition [1] -3.69% | activity change, negative = inhibition [2] -2.98% | activity, negative = inhibition [3] 0.718% | Potency [4] > 20.6 µM

Nc1c(C(=O)NCc2ccco2)sc2nc(N3CCOCC3)c3c(c12)CCCC3
inactive: activity change, negative = inhibition [1] -27.5% | activity change, negative = inhibition [2] 16.8% | activity, negative = inhibition [3] -13.4% | Potency [4] > 20.6 µM

CCCCC1(C(=O)OCC)CC(CN2CCOCC2)OC1=O (stereo not given)
inactive: activity change, negative = inhibition [1] 2.64% | activity change, negative = inhibition [2] -18.1% | activity, negative = inhibition [3] 3.3% | Potency [4] > 20.6 µM

CC(=O)Nc1cnc2ccccc2n1
inactive: activity change, negative = inhibition [1] 2.26% | activity change, negative = inhibition [2] -13.5% | activity, negative = inhibition [3] 7.01% | Potency [4] > 20.6 µM

CCOC(=O)C1=C(CSc2nc(C)cc(C)c2C#N)OC(N)=C(C#N)C1c1cccs1 (stereo not given)
inactive: activity change, negative = inhibition [1] 18.8% | activity change, negative = inhibition [2] -27.2% | activity, negative = inhibition [3] -6.58% | Potency [4] > 20.6 µM

CC(C(=O)N1CCOCC1)N1C(=O)c2ccccc2C1=O (stereo not given)
inactive: activity change, negative = inhibition [1] 14.2% | activity change, negative = inhibition [2] -4.66% | activity, negative = inhibition [3] 10.1% | Potency [4] > 20.6 µM

COc1cccc(C2/C(=C(\O)c3ccc(OC)c(OC)c3)C(=O)C(=O)N2c2cc(C)on2)c1 (stereo not given)
inactive: activity change, negative = inhibition [1] -7.94% | activity change, negative = inhibition [2] 6.78% | activity, negative = inhibition [3] -8.6% | Potency [4] > 20.6 µM
